The values that follow come from PubChem BioAssay (NCI).

This is part of a sample that, as a whole, favours compounds with a hit. Of some 83,000 tested, about 20% had one in any assay.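 How to read the values: 0–100, growth inhibition (40 = 60% inhibited); 0, no net growth; -100 to 0, cell death (-40 = 40% of starting cells died; -100 = all dead).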 Values without a mark were called inactive. The source made the active and inactive calls. The calls were made as follows: active = growth percent below 10; inactive = the rest.

This test relates to HL-60(TB) leukemia. Put plainly: NCI-60 one-dose screen, 48 h (100 = growth as untreated, 0 = no growth, -100 = all killed). The note with it: 10 µM unless noted.
For `COc1ccc(-c2cn(Cc3cc4ccccc4s3)nn2)cc1OCCN1CCCCC1`, the growth was 77%.

For the compound `COc1ccc2c(c1)O/C(=C\c1cccc(OCC(=O)Nc3nc4ccccc4s3)c1)C2=O`, the growth was 40.7%.

On to `COc1ccc(N=c2nc3sc4cc(Cl)ccc4n3c(N)c2C#N)cc1`, for which the growth was 119%.

With `CCCCCCCCCCCCCCn1cc(C2=C(c3coc4ccc(OC)cc34)C(=O)NC2=O)c2ccccc21`, the growth was 129%.

Regarding `CNC(=O)c1cc(Oc2cccc3nc(NC(=O)Nc4cc(C(F)(F)F)ccc4Cl)ccc23)ccn1`, the growth is 103%.

For the compound `CCOC(=O)c1cc2cccc(OC)c2oc1=O`, the growth was 117%.

Turning to `Cc1ccc(NC(=O)c2ccc(Nc3ncnc4c3cnn4-c3cccc(F)c3)cc2)cc1`, the growth is 90.2%.

On to `CCCCCCCCCCCCCCCCOc1ccc(C)cc1`, for which the growth was 134%.

As to `CC(C)c1ccc(-n2c(=S)[nH]c3sc4c(c3c2=O)CCC(=O)C4)cc1`, the growth is 75.4%.

As for `CCOC(=O)c1nnn(-c2no[n+]([O-])c2-c2ccc(OC)cc2)c1COc1cccc2cccnc12`, the growth is -18.3% (active).

As to `COc1cc(/C=C/C(=O)c2c(-c3ccc(F)cc3)nc3sc(C)nn23)cc(OC)c1OC`, the growth is 12%.

As to `CSCCCNC(=O)c1ccc2c(c1)/C(=C/c1[nH]c(C)cc1C)C(=O)N2`, the growth is 46.1%.

`CC(C)=CCNc1ncnc2c1ncn2C1OC(CO)C(O)C1O` (centres undefined): the growth was -40.7% [1 mM] (active).

As to `N#Cc1ccc(N2Cc3cc(Cl)ccc3OC3=C2C(=O)N(Cc2ccccc2)C3=O)cc1`, the growth is -48.2% (active).
